Laboratory results: publication PMC4336329 (PLoS ONE, 2015)
Hit rate of the full screen: of about 310,000 compounds, about 2,200 (0.71%) showed an effect of 50% or more. The effect is printed as a negative number. Many of the other results were omitted from the sample, so strong results are more common in it than they were.

Molecular target: human ether-à-go-go-related gene (hERG) potassium channel (human, UniProt Q12809)
Test: primary screen, population patch clamp on CHO cells stably expressing hERG; higher = less effect of the substance

human ether-à-go-go-related gene (hERG) potassium channel, sequence (Q12809 whole entry, looked up): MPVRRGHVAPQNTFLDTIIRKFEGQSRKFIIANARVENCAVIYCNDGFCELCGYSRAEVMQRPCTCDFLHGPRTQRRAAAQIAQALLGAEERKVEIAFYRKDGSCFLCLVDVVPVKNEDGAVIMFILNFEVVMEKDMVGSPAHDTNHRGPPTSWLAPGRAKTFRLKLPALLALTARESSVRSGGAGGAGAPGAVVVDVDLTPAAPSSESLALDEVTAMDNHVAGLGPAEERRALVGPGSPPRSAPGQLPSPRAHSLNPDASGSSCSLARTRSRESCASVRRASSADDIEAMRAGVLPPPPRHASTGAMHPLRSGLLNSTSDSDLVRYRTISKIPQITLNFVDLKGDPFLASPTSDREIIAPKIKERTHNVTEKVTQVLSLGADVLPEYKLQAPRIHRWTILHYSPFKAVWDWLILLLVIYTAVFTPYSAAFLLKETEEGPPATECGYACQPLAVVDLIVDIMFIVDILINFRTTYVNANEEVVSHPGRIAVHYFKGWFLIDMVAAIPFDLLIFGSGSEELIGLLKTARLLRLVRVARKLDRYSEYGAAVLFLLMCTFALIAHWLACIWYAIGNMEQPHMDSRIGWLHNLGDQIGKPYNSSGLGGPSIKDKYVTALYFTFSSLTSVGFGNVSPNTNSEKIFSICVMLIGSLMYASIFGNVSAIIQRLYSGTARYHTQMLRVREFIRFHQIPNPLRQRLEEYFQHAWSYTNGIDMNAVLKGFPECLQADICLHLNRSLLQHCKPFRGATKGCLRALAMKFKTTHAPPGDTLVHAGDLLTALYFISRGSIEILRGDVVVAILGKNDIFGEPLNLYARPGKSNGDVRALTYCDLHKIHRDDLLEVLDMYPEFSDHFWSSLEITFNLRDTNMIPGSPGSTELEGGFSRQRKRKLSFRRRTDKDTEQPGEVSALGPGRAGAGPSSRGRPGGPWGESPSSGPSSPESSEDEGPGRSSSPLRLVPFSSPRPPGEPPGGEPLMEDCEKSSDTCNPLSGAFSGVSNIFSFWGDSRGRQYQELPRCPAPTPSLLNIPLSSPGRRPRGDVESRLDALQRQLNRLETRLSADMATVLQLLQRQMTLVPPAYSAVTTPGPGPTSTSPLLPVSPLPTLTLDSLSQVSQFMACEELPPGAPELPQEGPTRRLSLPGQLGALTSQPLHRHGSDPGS

Going from `Cc1c(NC(=O)C(C)Oc2ccc(Br)cc2Cl)c(=O)n(-c2ccccc2)n1C` (centres unmarked) to `CC(=O)N/N=C/c1cc(C)n(-c2ccc(Br)cc2)c1C`, the “hERG current change (%, negative = inhibition) at 1uM” value rises from -1.81% to 1.14%.

Compared with `COc1ccc(C(=O)NC(=S)NCc2ccco2)cc1`, `COc1ccc(NC(=O)c2ccc(NC(=O)c3cccs3)cc2)cc1` is lower in “hERG current change (%, negative = inhibition) at 1uM” value: 15% for the first, 0.302% for the second.

Going from `Cc1cc(C)c(S(=O)(=O)Cc2ccc(Cl)cc2)c(=O)[nH]1` to `Cc1ccc(-n2nc(C(=O)O)cc2-c2ccc(Cl)cc2)cc1`, the “hERG current change (%, negative = inhibition) at 1uM” value falls from 9.42% to 8.61%.

First: O=C(N1CCN(CCO)CC1)N1c2ccccc2C=Cc2ccccc21
Second: CCn1c(N2CCN(C(=O)/C=C/c3ccccc3)CC2)nc2ccccc21
The “hERG current change (%, negative = inhibition) at 1uM” value of the first is higher: 13% for the first, -77.4% for the second.

First: CCN(C(=O)CSc1nnc(NC2CCCCC2)s1)C1CCS(=O)(=O)C1 (centres unmarked)
Second: CCCc1cc(=O)[nH]c(SCC(=O)N(C)C2CCCCC2)n1
The “hERG current change (%, negative = inhibition) at 1uM” value of the first is lower: 2.2% for the first, 13.3% for the second.

Going from `CCOc1ccc(NC(=O)CN2CCN(CC(=O)Nc3ccc(C(N)=O)cc3)CC2)cc1` to `CCOc1ccc(NC(=O)CN2CCN(CC(=O)Nc3ccc(F)cc3)CC2)cc1`, the “hERG current change (%, negative = inhibition) at 1uM” value falls from -36.9% to -87.3%.

Compared with `CCOc1ccc(NC(=O)CN2CCN(CC(=O)c3ccc(OC)c(OC)c3)CC2)cc1`, `CCOc1ccc(NC(=O)CNC(=O)c2ccc(OC)c(OC)c2)cc1` is higher in “hERG current change (%, negative = inhibition) at 1uM” value: -56.3% for the first, 5.55% for the second.

Going from `O=C(c1ccc(F)cc1)C1CCN(C(=O)NCc2ccccc2)CC1` to `O=C(NCc1ccc(F)cc1)C1CCN(C(=O)NCc2ccccc2)CC1`, the “hERG current change (%, negative = inhibition) at 1uM” value rises from -5.59% to 19.1%.

Compared with `O=C(CN1CCN(CC(=O)Nc2cccc(F)c2)CC1)Nc1ccc(-c2ccccc2)cc1`, `CCOc1ccc(NC(=O)CN2CCN(CC(=O)Nc3cccc(F)c3)CC2)cc1` is lower in “hERG current change (%, negative = inhibition) at 1uM” value: 13.6% for the first, -97.2% for the second.

First: CCOC(=O)N1CCN(CC(=O)Nc2ccc(F)c(F)c2)CC1
Second: CCOc1ccc(NC(=O)CN2CCN(CC(=O)Nc3ccc(F)c(F)c3)CC2)cc1
The “hERG current change (%, negative = inhibition) at 1uM” value of the first is higher: 8.59% for the first, -87.9% for the second.

Going from `CCOc1ccc(NC(=O)CN2CCN(CC(=O)Nc3ccc(Cl)c(C(F)(F)F)c3)CC2)cc1` to `CCOc1ccc(NC(=O)CN2CCN(c3ccc(F)cc3)CC2)cc1`, the “hERG current change (%, negative = inhibition) at 1uM” value rises from -6.47% to 11.4%.

Going from `COc1ccc(S(=O)(=O)N2CCN(CC(=O)Nc3cccc(F)c3)CC2)cc1` to `COc1ccc(NC(=O)CN2CCN(c3ccc(F)cc3)CC2)cc1`, the “hERG current change (%, negative = inhibition) at 1uM” value rises from -8.66% to 7.86%.

Compared with `O=C(NCc1ccccc1)N1CCC(n2cnc3cc(F)ccc32)CC1`, `Cc1[nH]c(-c2ccc(F)cc2)cc1C(=O)N1CCN(c2ccccc2)CC1` is higher in “hERG current change (%, negative = inhibition) at 1uM” value: -56.6% for the first, -29% for the second.

Compared with `CCCCSc1nnc(-c2cc(Br)ccc2N)c(=O)[nH]1`, `Cn1ncc(Br)c1C(=O)Nc1ccc(Br)cn1` is higher in “hERG current change (%, negative = inhibition) at 1uM” value: 0.939% for the first, 16.3% for the second.

Going from `CCC(C)(C)NC(=O)C(c1ccc(OC)cc1)N(Cc1ccco1)C(=O)CCC(=O)Nc1cc(C)on1` (centres unmarked) to `COc1ccc(OCC(O)COc2ccc(C(=O)O)cc2)cc1` (centres unmarked), the “hERG current change (%, negative = inhibition) at 1uM” value rises from 4.86% to 8.21%.

Compared with `COc1ccc(CC(NC(C)=O)C(=O)NC2CCN(C(=O)Nc3ccc(Cl)cc3)CC2)cc1OC` (centres unmarked), `COc1ccc(OC)c(S(=O)(=O)N2CCC(C(=O)NCc3ccccc3OC)CC2)c1` is lower in “hERG current change (%, negative = inhibition) at 1uM” value: 10.2% for the first, 3.09% for the second.

Going from `O=C(COc1ccccc1[N+](=O)[O-])NCC1(N2CCCCC2)CCCCC1` to `CN(CC(=O)N1CCCCCC1)S(=O)(=O)c1ccc(Br)cc1`, the “hERG current change (%, negative = inhibition) at 1uM” value rises from -4.91% to 0.738%.

Compared with `CCOC(=O)c1ccc(NC(=O)COc2coc(CN3CCc4ccccc43)cc2=O)cc1`, `CC(OC(=O)c1ccccc1NCCO)C(=O)Nc1ccc(S(=O)(=O)N2CCOCC2)cc1` (centres unmarked) is higher in “hERG current change (%, negative = inhibition) at 1uM” value: 8.2% for the first, 11.6% for the second.

First: NC1=NC[C@@H](Cc2ccc(O)cc2)N1CCC12CC3CC(CC(C3)C1)C2
Second: CC1(C)CC(NC(=O)Cc2ccc(Cl)cc2)CC(C)(C)N1
The “hERG current change (%, negative = inhibition) at 1uM” value of the first is lower: 10.4% for the first, 16.7% for the second.

Compared with `N#CCCSc1ncnc2c1oc1ccccc12`, `CCSC1(SCC)N=C(N)C2(C#N)C(c3ccccc3)NC3=C(CCC3)C12C#N` (centres unmarked) is higher in “hERG current change (%, negative = inhibition) at 1uM” value: 4.55% for the first, 14.4% for the second.

Compared with `CCOC(=O)N1CCN(C(=O)c2cc(-c3ccc(F)cc3)[nH]c2C)CC1`, `CCOC(=O)N1CCC(NC(=O)c2cc(-c3ccc(F)cc3)[nH]c2C)CC1` is higher in “hERG current change (%, negative = inhibition) at 1uM” value: -54.1% for the first, 11.6% for the second.

Compared with `CCn1cc(/C=C/C(=O)Nc2c(C)nn(Cc3ccccc3C)c2C)cn1`, `Cc1cccc(-n2c(SCC(=O)N(C)C3CCS(=O)(=O)C3)nc3ccccc3c2=O)c1C` (centres unmarked) is lower in “hERG current change (%, negative = inhibition) at 1uM” value: 15.5% for the first, 13.9% for the second.

First: CC1N(C(=O)N2CCOCC2)CCN1S(=O)(=O)c1ccc(Cl)cc1 (centres unmarked)
Second: Cc1ccc(-n2nc(C(=O)N3CCOCC3)cc2-c2ccc(Cl)cc2)cc1
The “hERG current change (%, negative = inhibition) at 1uM” value of the first is higher: 4% for the first, -87.4% for the second.

`CN(C)CCCNC(=O)/C(=C\c1ccc(-c2ccc(Br)cc2)o1)NC(=O)c1ccccc1` and `CN(C)CCNC(=O)/C(=C/c1ccc(-c2ccc(Cl)cc2)o1)NC(=O)c1ccccc1` are the same in “hERG current change (%, negative = inhibition) at 1uM” value: -82% for the first, -82% for the second.

First: Cc1ccc(C(=O)N/C(=C\c2ccc(-c3ccc(Cl)cc3)o2)C(=O)NCCCN(C)C)cc1
Second: Cc1ccc(C(=O)N/C(=C\c2ccc(-c3ccc(Br)cc3)o2)C(=O)NCCCN(C)C)cc1
The “hERG current change (%, negative = inhibition) at 1uM” value of the first is lower: -93.5% for the first, -84.2% for the second.

Going from `Cc1ccc(C(=O)N/C(=C\c2ccc(Cl)cc2)C(=O)NCC2CCCO2)cc1` (centres unmarked) to `Cc1ccc(C(=O)N/C(=C\c2ccc(-c3cc(Cl)ccc3Cl)o2)C(=O)NCc2cccnc2)cc1`, the “hERG current change (%, negative = inhibition) at 1uM” value rises from -38.7% to 5.35%.

First: CN(C)CCNC(=O)/C(=C/c1ccc(-c2ccc(Cl)cc2Cl)o1)NC(=O)c1ccccc1
Second: CN(C)CCNC(=O)/C(=C/c1ccc(-c2cccc(Cl)c2)o1)NC(=O)c1ccccc1
The “hERG current change (%, negative = inhibition) at 1uM” value of the first is higher: -7.71% for the first, -31.4% for the second.

First: Cc1ccc(/C=C(\NC(=O)c2ccccc2)C(=O)NCCN2CCOCC2)o1
Second: O=C(NCCO)/C(=C\c1ccc([N+](=O)[O-])o1)NC(=O)c1ccccc1
The “hERG current change (%, negative = inhibition) at 1uM” value of the first is lower: 1.36% for the first, 4.89% for the second.

Compared with `Cc1ccc(C(=O)N/C(=C/c2ccc(-c3ccc(Br)cc3)o2)C(=O)NC2CCS(=O)(=O)C2)cc1` (centres unmarked), `Cc1ccc(C(=O)N/C(=C\c2ccc(-c3ccc(Br)cc3)o2)C(=O)NC2CCS(=O)(=O)C2)cc1` (centres unmarked) is higher in “hERG current change (%, negative = inhibition) at 1uM” value: 3.65% for the first, 7.85% for the second.

Compared with `CN(C(=O)c1ccncc1)c1nnc(-c2cccnc2)s1`, `Cc1nc2c(ccc3nc(NC(=O)c4ccc(S(=O)(=O)N(C)C)cc4)sc32)s1` is higher in “hERG current change (%, negative = inhibition) at 1uM” value: 12.8% for the first, 16.4% for the second.

Going from `CCc1cc(C(=O)N/N=C/c2ccc(O)cc2)c2ccccc2n1` to `CC(C)Cn1c(N2CCN(C(=O)/C=C/c3ccccc3)CC2)nc2ccccc21`, the “hERG current change (%, negative = inhibition) at 1uM” value falls from 9.78% to -32.9%.

First: CCC(C)[C@H](NC(=O)[C@@H]1CSC2c3ccccc3C(=O)N21)C(=O)N1CCCCC1 (some centres unmarked)
Second: CC(C)Cn1cc(C(=O)N2CCC3(CC2)OCCO3)c2c3ccccc3n(C)c2c1=O
The “hERG current change (%, negative = inhibition) at 1uM” value of the first is higher: 8.7% for the first, -1.15% for the second.

First: O=C(c1cc(-c2ccc(Cl)cc2)n(-c2ccc(Cl)c(Cl)c2)n1)N1CCOCC1
Second: O=C(c1cc(-c2ccc(Cl)cc2)n(-c2cc(Cl)ccc2Cl)n1)N1CCOCC1
The “hERG current change (%, negative = inhibition) at 1uM” value of the first is higher: 5.69% for the first, -3.98% for the second.

Going from `O=C(c1cc(-c2ccc(Cl)cc2)n(-c2ccc(Cl)cc2Cl)n1)N1CCOCC1` to `O=C(c1cc(-c2ccc(Cl)cc2)n(-c2ccc(Cl)cc2)n1)N1CCOCC1`, the “hERG current change (%, negative = inhibition) at 1uM” value falls from -40.7% to -56.8%.

Going from `COc1ccc(NC(=O)C2CCC(C)(C(=O)O)C2(C)C)cc1` (centres unmarked) to `COc1ccc2c(c1)c(C(=O)O)c(C)n2CC(C)C`, the “hERG current change (%, negative = inhibition) at 1uM” value falls from 11.1% to -2.31%.

Going from `CN=C1S/C(=C\c2ccc(O)c(OC)c2)C(=O)N1C` to `Cc1nc2c(ccc3nc(NC(=O)c4ccc5c(c4)OCCO5)sc32)s1`, the “hERG current change (%, negative = inhibition) at 1uM” value falls from 14% to -86.6%.

Going from `O=C(NC1CCN(Cc2ccccc2)CC1)C1CCN(c2nnc(-n3cccc3)s2)CC1` to `O=C(NC1CCN(Cc2ccccc2)CC1)C1CCCN(c2nnc(-n3cccc3)s2)C1` (centres unmarked), the “hERG current change (%, negative = inhibition) at 1uM” value falls from -28.2% to -65.2%.

Compared with `CC(CCc1ccccc1)NC(=O)C1CCCN(c2nnc(-n3cccc3)s2)C1` (centres unmarked), `CCn1c(N2CCN(Cc3ccc([N+](=O)[O-])cc3)CC2)nc2ccccc21.Cl` is lower in “hERG current change (%, negative = inhibition) at 1uM” value: -7.23% for the first, -81.2% for the second.

First: O=[N+]([O-])c1cccc2ccc(/C=C/c3ccc(Cl)cc3)nc12
Second: Cl.O=[N+]([O-])c1ccc(CN2CCN(c3ccc4ccccc4n3)CC2)cc1
The “hERG current change (%, negative = inhibition) at 1uM” value of the first is higher: 1.88% for the first, -1.76% for the second.

Going from `Cc1nc2ccc3nc(NC(=O)c4ccc5c(c4)OCCO5)sc3c2s1` to `O=C(Cc1c(F)c(F)c(F)c(F)c1F)Nc1nc(-c2ccccc2)cs1`, the “hERG current change (%, negative = inhibition) at 1uM” value rises from 9.46% to 9.84%.

First: CC(NS(=O)(=O)/C=C/c1ccccc1)C(=O)O (centres unmarked)
Second: CCCn1c(N2CCN(C(=O)/C=C/C(=O)O)CC2)nc2ccccc21
The “hERG current change (%, negative = inhibition) at 1uM” value of the first is lower: 12.5% for the first, 14.7% for the second.

For `CCCn1c(N2CCN(Cc3ccc(Cl)cc3)CC2)nc2ccccc21.Cl`, the “hERG current change (%, negative = inhibition) at 1uM” value was -4.77%.
